From PubChem BioAssay (EPA / NIEHS)
Activity calls are given as the source filed them. How the source made its calls: active means hit-call score of the fitted dose curve at least 0.9, where 1 is the maximum; inactive means score below 0.9.

Key:
[1] = ATG_GLI_CIS: Attagene CIS-FACTORIAL HepG2 Assay for human Zinc Finger Protein GLI1 (AID 2282945); conditions: HepG2, Attagene cis-factorial reporter mRNA, GLI element; actives raise or lower the signal
Outline: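 Transiently transfected HepG2 cells report endogenous transcription factor activity via cis-element-driven reporter units. After 24 h compound exposure, reporter mRNA was measured by RT-PCR with capillary electrophoresis; bidirectional fitting against DMSO baseline.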

[2] = molecular target: Bile acid receptor (Homo sapiens) (UniProt Q96RI1); experiment: ATG_IR1_CIS: Attagene CIS-FACTORIAL HepG2 Assay for human Nuclear Receptor Subfamily 1 Group H Member 4 (NR1H4), IR1 submotif (AID 2282946); conditions: IR1 reporter transcription, actives raise or lower the signal
Outline: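 HepG2 cells transiently transfected with multiple cis-promoter-driven reporter units to measure endogenous transcription factor activity; 24 h exposure. Reporter mRNA read by RT-PCR, FAM labelling, HpaI digestion and capillary electrophoresis. Bidirectional fit versus DMSO.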

[3] = ATG_GRE_CIS: Attagene CIS-FACTORIAL HepG2 Assay for human Glucocorticoid Response Elements (GRE) (AID 2282947); conditions: HepG2 GRE cis-reporter, Attagene multiplex mRNA; actives raise or lower the signal
Outline: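 Endogenous transcription factor activity is read through cis-element reporter constructs transiently transfected into HepG2 cells. After 24 h treatment, labelled RT-PCR products are resolved by capillary electrophoresis; DMSO sets baseline for bidirectional curve fitting.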

[4] = ATG_ISRE_CIS: Attagene CIS-FACTORIAL HepG2 Assay for human Interferon Regulatory Factor 1 (IRF1) binding to an Interferon-Stimulated Response Element (ISRE) (AID 2282948); conditions: HepG2 ISRE cis-reporter (Attagene), mRNA transcription readout; actives raise or lower the signal
Outline: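 Transfected HepG2 (multiple reporter transcription units, cis elements) dosed 24 h. RNA → oligo(dT) RT → PCR → 6-FAM primer extension → HpaI → CE. DMSO = negative control/baseline.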

[5] = ATG_M_32_CIS: Attagene CIS-FACTORIAL HepG2 Assay for M32 Transcription Factor (Internal Marker) (AID 2282949); conditions: HepG2 Attagene cis-factorial M32 reporter, mRNA; actives raise or lower the signal;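 further: background control marker of the multiplexed CIS panel rather than a real target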
Outline: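 Internal background marker read-out: RT-PCR/capillary electrophoresis fluorescence of reporter transcripts from transiently transfected HepG2 cells after 24 h chemical exposure. Activity fitted bidirectionally relative to DMSO negative control.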

[6] = ATG_M_06_CIS: Attagene CIS-FACTORIAL HepG2 Assay for M06 Transcription Factor (Internal Marker) (AID 2282950); conditions: HepG2 Attagene CIS-FACTORIAL M06 internal marker reporter; actives raise or lower the signal
Outline: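 HepG2 cells transiently transfected with cis-regulated multiple reporter transcription units were exposed to chemical for 24 h; reporter mRNA was quantified by RT-PCR, 6-FAM primer labelling, HpaI digestion and capillary electrophoresis, fitted bidirectionally against DMSO.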

[7] = molecular target: Hypoxia-inducible factor 1-alpha (Homo sapiens) (UniProt Q16665); experiment: ATG_HIF1a_CIS: Attagene CIS-FACTORIAL HepG2 Assay for human Hypoxia Inducible Factor 1 (HIF1A) (AID 2282951); conditions: HepG2 Attagene cis-factorial HIF1a reporter transcription; actives raise or lower the signal
Outline: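 RT-PCR/capillary electrophoresis fluorescence readout of reporter transcripts from endogenous-TF-driven cis elements in transfected HepG2 cells, 24 h exposure; activity fitted in both directions against DMSO controls.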

[8] = molecular target: Heat shock factor protein 1 (Homo sapiens) (UniProt Q00613); experiment: ATG_HSE_CIS: Attagene CIS-FACTORIAL HepG2 Assay for human Heat Shock Transcription Factor 1 (HSE) (AID 2282953); conditions: HepG2 HSE cis-reporter, Attagene RNA transcription; actives raise or lower the signal
Outline: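 HepG2 cells transiently transfected with multiple reporter transcription units under cis-regulatory promoter control, measuring endogenous transcription factor activity. After 24 h chemical exposure, reporter mRNA quantified by RT-PCR, fluorescent labelling, HpaI digestion and capillary electrophoresis; bidirectional fit versus DMSO.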

[9] = ATG_PBREM_CIS: Attagene CIS-FACTORIAL HepG2 Assay for human Phenobarbital-responsive Enhancer Module (PBREM) (AID 2282955); conditions: HepG2 PBREM cis-reporter, Attagene multiplexed transcription; actives raise or lower the signal
Outline: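 Reporter mRNA read by RT-PCR, 6-FAM primer extension, HpaI digestion and capillary electrophoresis. Transfected HepG2 cells, 24 h compound exposure. Gain or loss of signal fitted bidirectionally relative to DMSO baseline.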

[10] = molecular target: Paired box protein Pax-6 (Homo sapiens) (UniProt P26367); experiment: ATG_Pax6_CIS: Attagene CIS-FACTORIAL HepG2 Assay for human Paired Box 6 (PAX6) (AID 2282956); conditions: HepG2 CIS-FACTORIAL PAX6 reporter transcription, RNA readout; actives raise or lower the signal
Outline: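 Transient MRTU transfection of HepG2 → compound exposure 24 h → TriZol RNA, oligo(dT) RT → PCR, 6-FAM primer extension, HpaI cut → capillary electrophoresis; activity fitted both directions against DMSO.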

[11] = ATG_PXRE_CIS: Attagene CIS-FACTORIAL HepG2 Assay for human Pregnane X Receptor Element (PXRE) (AID 2282957); conditions: HepG2 Attagene CIS-FACTORIAL PXRE reporter, mRNA; actives raise or lower the signal
Outline: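 HepG2 cells transiently transfected with cis-regulated multiple reporter transcription units; endogenous factor activity measured as reporter mRNA 24 h after dosing. RT-PCR, fluorescent primer extension, HpaI digestion, capillary electrophoresis; bidirectional fit versus DMSO baseline.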

[12] = ATG_PPRE_CIS: Attagene CIS-FACTORIAL HepG2 Assay for human Peroxisome Proliferator-activated Response Element (PPRE) (AID 2282958); conditions: HepG2 PPRE cis-element reporter, Attagene transcription factor profiling; actives raise or lower the signal
Outline: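 Read-out: fluorescent reporter mRNA fragments resolved by capillary electrophoresis after RT-PCR. HepG2 cells carried transiently transfected PPRE-driven cis reporter constructs and were dosed for 24 h; gain or loss of signal fitted relative to DMSO.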

[13] = ATG_RORE_CIS: Attagene CIS-FACTORIAL HepG2 Assay for human RAR-related Orphan Receptor Element (RORE) (AID 2282959); conditions: HepG2 Attagene cis-factorial RORE reporter, mRNA; actives raise or lower the signal
Outline: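 Readout: fluorescent reporter mRNA by RT-PCR plus capillary electrophoresis, 24 h after dosing transfected HepG2 cells. Endogenous transcription factor activity on a cis promoter element is measured. Gain or loss of signal fitted against DMSO.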

[14] = ATG_Sox_CIS: Attagene CIS-FACTORIAL HepG2 Assay for human SRY-box transcription factor (SOX) (AID 2282960); conditions: HepG2 Attagene cis-factorial SOX reporter, mRNA; actives raise or lower the signal
Outline: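 Read-out: fluorescent RT-PCR products of SOX1-linked reporter transcripts resolved by capillary electrophoresis, fitted bidirectionally against DMSO. Transiently transfected HepG2 cells, 24 h after chemical exposure, endogenous transcription factor activity.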

[15] = molecular target: Transcription factor Sp1 (Homo sapiens) (UniProt P08047); experiment: ATG_Sp1_CIS: Attagene CIS-FACTORIAL HepG2 Assay for human Specificity Protein 1 (Sp1) (AID 2282961); conditions: HepG2 Sp1 cis-reporter transcription, actives raise or lower the signal
Outline: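 Read-out: fluorescence of 6-FAM-labeled, HpaI-digested RT-PCR products separated by capillary electrophoresis. HepG2 cells carried transfected cis-element reporter units and were exposed to chemicals for 24 h; gain or loss of signal fitted relative to DMSO.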

[16] = ATG_SREBP_CIS: Attagene CIS-FACTORIAL HepG2 Assay for human Sterol Regulatory Element Binding (SREBP) (AID 2282962); conditions: HepG2 Attagene cis-factorial SREBP reporter, mRNA; actives raise or lower the signal
Outline: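 Transfected HepG2 (cis-regulated reporter library, endogenous TFs) → compound 24 h → total RNA → oligo(dT) RT → reporter-specific PCR → FAM primer extension, HpaI cut → CE fluorescence. Fit bidirectional vs DMSO.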

[17] = molecular target: Signal transducer and activator of transcription 3 (Homo sapiens) (UniProt P40763); experiment: ATG_STAT3_CIS: Attagene CIS-FACTORIAL HepG2 Assay for human Signal Transducer and Activator of Transcription 3 (STAT3) (AID 2282963); conditions: HepG2, Attagene cis-factorial STAT3 reporter transcription; actives raise or lower the signal
Outline: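 Values derive from bidirectional fits relative to DMSO of reporter mRNA levels, measured by RT-PCR with capillary electrophoresis, in HepG2 cells carrying transiently transfected cis-regulated reporter units and exposed 24 h.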

[18] = ATG_TA_CIS: Attagene CIS-FACTORIAL HepG2 Assay for human TA Basal Promoter (AID 2282964); conditions: HepG2 Attagene CIS-factorial TA basal promoter reporter; actives raise or lower the signal
Outline: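 HepG2 cells transiently transfected with multiplexed cis-promoter reporter units, dosed 24 h. Reporter mRNA measured by RT-PCR, 6-FAM labelling, HpaI digestion and capillary electrophoresis; bidirectional fit versus DMSO baseline, serving as background control.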

[19] = molecular target: Hepatocyte nuclear factor 6 (Homo sapiens) (UniProt Q9UBC0); experiment: ATG_HNF6_CIS: Attagene CIS-FACTORIAL HepG2 Assay for human Hepatocyte Nuclear Factor 6 (HNF6) (AID 2282952); conditions: HepG2 Attagene cis-factorial HNF6 reporter transcription; actives raise or lower the signal
Outline: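 HepG2 cells transiently transfected with cis-element-driven multiple reporter transcription units, dosed 24 h; reporter mRNA quantified by RT-PCR, FAM primer extension, HpaI digestion and capillary electrophoresis; bidirectional fit versus DMSO baseline.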

[20] = ATG_MRE_CIS: Attagene CIS-FACTORIAL HepG2 Assay for human Metal Responsive Element (MRE) (AID 2282954); conditions: HepG2 MRE cis-reporter transcription, Attagene multiplex; actives raise or lower the signal
Outline: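 Fluorescent reporter fragments separated by capillary electrophoresis give mRNA induction for the MRE unit after 24 h treatment of transfected HepG2 cells. Endogenous transcription-factor activity is read; DMSO serves as negative control and baseline.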

Measured: AC50

Chain of Bile acid receptor (Homo sapiens) (Q96RI1 whole entry, looked up): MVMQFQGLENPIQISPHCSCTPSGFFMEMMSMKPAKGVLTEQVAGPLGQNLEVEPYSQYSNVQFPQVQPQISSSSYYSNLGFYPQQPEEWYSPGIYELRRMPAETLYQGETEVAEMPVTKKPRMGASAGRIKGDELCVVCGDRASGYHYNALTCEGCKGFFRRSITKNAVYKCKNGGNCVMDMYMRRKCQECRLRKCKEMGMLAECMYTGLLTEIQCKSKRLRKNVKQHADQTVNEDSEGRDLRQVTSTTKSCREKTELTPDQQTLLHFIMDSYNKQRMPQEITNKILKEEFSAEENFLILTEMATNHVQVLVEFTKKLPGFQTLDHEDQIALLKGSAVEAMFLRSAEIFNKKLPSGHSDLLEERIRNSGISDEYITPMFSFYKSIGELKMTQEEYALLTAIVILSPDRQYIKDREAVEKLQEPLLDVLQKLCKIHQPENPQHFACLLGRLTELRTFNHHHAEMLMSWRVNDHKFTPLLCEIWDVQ
Chain of Heat shock factor protein 1 (Homo sapiens) (Q00613 whole entry, looked up): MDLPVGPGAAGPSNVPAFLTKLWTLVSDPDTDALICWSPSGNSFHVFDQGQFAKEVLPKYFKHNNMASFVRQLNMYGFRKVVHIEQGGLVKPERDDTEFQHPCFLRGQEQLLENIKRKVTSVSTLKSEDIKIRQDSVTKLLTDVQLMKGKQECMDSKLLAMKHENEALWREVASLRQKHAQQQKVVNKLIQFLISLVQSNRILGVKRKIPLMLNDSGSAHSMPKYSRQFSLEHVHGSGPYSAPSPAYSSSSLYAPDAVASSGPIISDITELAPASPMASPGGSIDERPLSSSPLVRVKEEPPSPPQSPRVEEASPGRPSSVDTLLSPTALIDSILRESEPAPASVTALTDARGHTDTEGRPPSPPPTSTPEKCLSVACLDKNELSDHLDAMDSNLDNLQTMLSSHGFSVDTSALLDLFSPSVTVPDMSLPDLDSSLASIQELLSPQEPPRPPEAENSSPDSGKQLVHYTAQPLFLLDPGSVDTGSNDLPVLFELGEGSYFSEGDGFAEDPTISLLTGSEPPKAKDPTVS
Chain of Signal transducer and activator of transcription 3 (Homo sapiens) (P40763 whole entry, looked up): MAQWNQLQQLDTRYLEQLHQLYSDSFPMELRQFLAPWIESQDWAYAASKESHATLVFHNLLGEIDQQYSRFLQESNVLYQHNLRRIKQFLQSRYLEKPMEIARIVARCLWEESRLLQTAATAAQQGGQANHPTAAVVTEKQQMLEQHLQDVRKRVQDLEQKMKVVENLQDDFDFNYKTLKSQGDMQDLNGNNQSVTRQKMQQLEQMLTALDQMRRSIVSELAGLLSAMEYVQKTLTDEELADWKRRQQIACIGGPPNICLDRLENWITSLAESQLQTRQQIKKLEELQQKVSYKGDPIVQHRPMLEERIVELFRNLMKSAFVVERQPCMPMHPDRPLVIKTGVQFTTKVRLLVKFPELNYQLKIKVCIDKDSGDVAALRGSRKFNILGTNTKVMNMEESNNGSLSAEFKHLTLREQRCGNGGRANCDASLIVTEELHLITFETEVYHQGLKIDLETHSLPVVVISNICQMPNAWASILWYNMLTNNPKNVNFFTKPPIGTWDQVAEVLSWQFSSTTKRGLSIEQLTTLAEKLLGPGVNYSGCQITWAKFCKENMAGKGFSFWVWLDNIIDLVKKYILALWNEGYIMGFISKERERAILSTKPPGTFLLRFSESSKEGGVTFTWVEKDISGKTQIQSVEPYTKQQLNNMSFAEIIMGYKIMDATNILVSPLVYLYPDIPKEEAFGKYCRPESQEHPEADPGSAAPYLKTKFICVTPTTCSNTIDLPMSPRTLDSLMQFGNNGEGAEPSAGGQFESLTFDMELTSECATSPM
Chain of Hypoxia-inducible factor 1-alpha (Homo sapiens) (Q16665 whole entry, looked up): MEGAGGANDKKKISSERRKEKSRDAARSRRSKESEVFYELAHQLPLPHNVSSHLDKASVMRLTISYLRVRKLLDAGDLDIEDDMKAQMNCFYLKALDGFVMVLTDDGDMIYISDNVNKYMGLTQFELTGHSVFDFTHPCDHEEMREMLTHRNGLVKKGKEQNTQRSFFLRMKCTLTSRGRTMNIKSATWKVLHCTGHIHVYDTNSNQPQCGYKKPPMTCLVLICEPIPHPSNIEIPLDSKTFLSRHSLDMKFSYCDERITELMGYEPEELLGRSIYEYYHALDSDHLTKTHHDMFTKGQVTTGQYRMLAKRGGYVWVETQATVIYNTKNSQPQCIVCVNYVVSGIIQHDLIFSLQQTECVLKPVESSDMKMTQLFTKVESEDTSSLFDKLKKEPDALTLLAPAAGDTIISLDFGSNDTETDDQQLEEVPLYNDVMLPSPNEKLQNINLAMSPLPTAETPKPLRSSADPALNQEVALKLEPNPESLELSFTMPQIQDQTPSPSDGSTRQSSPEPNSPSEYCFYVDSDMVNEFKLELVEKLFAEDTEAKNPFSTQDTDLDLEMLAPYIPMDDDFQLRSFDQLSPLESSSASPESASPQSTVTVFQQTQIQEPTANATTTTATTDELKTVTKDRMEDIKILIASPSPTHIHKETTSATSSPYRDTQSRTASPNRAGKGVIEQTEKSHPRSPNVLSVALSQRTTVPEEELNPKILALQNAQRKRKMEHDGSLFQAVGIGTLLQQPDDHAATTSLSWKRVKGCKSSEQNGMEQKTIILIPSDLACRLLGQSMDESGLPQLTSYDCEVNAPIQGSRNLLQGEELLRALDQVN
Chain of Hepatocyte nuclear factor 6 (Homo sapiens) (Q9UBC0 whole entry, looked up): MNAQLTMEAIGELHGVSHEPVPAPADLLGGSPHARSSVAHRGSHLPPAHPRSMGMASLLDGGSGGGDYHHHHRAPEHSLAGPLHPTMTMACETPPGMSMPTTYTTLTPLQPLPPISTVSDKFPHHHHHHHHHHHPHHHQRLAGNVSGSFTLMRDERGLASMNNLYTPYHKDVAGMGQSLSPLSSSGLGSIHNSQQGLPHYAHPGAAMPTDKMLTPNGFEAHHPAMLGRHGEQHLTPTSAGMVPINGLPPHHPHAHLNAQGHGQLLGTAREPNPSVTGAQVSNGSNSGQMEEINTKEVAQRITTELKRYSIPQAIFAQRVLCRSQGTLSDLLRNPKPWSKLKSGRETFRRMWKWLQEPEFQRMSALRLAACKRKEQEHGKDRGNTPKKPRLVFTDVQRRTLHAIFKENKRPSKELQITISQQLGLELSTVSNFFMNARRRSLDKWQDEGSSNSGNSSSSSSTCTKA
Chain of Transcription factor Sp1 (Homo sapiens) (P08047 whole entry, looked up): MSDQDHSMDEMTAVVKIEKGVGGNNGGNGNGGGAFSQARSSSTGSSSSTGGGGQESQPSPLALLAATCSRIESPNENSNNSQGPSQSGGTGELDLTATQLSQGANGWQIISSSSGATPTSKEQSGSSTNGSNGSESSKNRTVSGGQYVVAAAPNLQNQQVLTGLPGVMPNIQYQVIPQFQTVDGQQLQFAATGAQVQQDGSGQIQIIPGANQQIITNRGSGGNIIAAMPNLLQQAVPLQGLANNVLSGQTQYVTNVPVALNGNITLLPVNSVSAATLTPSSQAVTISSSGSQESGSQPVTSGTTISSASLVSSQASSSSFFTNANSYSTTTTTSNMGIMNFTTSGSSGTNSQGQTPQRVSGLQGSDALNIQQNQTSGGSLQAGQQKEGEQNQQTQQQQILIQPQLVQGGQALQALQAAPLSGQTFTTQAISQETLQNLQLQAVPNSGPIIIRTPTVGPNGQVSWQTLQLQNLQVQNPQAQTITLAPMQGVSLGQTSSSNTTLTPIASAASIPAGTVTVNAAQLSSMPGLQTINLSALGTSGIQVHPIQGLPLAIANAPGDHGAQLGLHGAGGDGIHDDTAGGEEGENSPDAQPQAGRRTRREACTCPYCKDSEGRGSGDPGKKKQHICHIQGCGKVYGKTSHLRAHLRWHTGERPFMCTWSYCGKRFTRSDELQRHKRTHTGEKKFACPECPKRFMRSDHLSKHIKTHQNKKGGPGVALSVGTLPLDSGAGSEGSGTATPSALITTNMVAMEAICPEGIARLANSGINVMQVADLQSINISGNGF
Chain of Paired box protein Pax-6 (Homo sapiens) (P26367 whole entry, looked up): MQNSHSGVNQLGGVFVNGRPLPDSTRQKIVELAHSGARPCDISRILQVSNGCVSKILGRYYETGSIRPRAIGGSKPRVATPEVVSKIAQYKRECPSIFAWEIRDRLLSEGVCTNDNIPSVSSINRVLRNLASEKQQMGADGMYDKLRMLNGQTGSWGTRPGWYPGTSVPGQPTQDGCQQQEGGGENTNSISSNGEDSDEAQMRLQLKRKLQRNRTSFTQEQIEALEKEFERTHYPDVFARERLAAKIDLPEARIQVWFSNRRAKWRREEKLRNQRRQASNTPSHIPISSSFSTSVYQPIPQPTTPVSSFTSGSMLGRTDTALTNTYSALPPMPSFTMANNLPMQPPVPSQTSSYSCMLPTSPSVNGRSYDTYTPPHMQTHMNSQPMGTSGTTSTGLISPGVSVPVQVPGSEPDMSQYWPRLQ

CN[C@H]1CC[C@@H](c2ccc(Cl)c(Cl)c2)c2ccc(S(N)(=O)=O)cc21
active: [16] 3.7 µM
not listed: [19] | [20]
inactive: all other assays above

CC(CO)OC(C)CO (stereo not given) (tested in a mixture with another compound)
active: [7] 4.72 µM
not listed: [6] | [9] | [20]
inactive: all other assays above

CN1CCN(Cc2cc(-c3ccc4[nH]c(=O)oc4c3)co2)[C@@H](c2ccc(F)cc2)C1
active: [4] 18 µM | [7] 6.55 µM | [10] 47.4 µM | [11] 8.51 µM | [16] 33 µM | [18] 33 µM
not listed: [8] | [12] | [13] | [20]
inactive: all other assays above

CCCCc1ccc2c(n1)[C@@H](c1ccc(OC)cc1C[C@H](C)C(=O)O)[C@H](C(=O)O)[C@H]2c1ccc2c(c1)OCO2
not listed: [6] | [12] | [20]
inactive: all other assays above

CNC(=O)[C@H]1O[C@@H](n2cnc3c(NCc4cc(Cl)ccc4OCc4cc(C)no4)ncnc32)[C@H](O)[C@@H]1N
not listed: [6] | [19] | [20]
inactive: all other assays above

Cc1cc(=O)[nH]c(=S)[nH]1
not listed: [15] | [20]
inactive: all other assays above

Cc1c(C(=O)O)c(O)cc2c1C(=O)c1c(O)c([C@@H]3O[C@H](CO)[C@@H](O)[C@H](O)[C@H]3O)c(O)c(O)c1C2=O
active: [11] 53.9 µM
not listed: [6] | [8] | [9] | [15] | [19]
inactive: all other assays above

CCc1c(C(=O)NN2CCCCC2)nn(-c2ccc(Cl)cc2Cl)c1-c1ccc(Br)cc1
active: [2] 2.4 µM | [4] 3.67 µM | [7] 0.387 µM | [10] 1.75 µM | [11] 0.147 µM | [16] 0.719 µM
not listed: [3] | [15] | [20]
inactive: all other assays above

CCOC(=O)C(C)(C)Oc1ccc(Cl)cc1
not listed: [6] | [7] | [9] | [20]
inactive: all other assays above

Cc1nc(C)nc(N2C[C@@H](C)N(c3ccnc([C@@H](C)O)n3)[C@@H](C)C2)n1
not listed: [6] | [9] | [12] | [19]
inactive: all other assays above

O=C(O)CCCCC(=O)O
active: [11] 55 µM
not listed: [6] | [8] | [15] | [19] | [20]
inactive: all other assays above

CCCCCCCCCCCC(=O)OC
active: [16] 59.6 µM
not listed: [15] | [19] | [20]
inactive: all other assays above

COc1cc(C=O)ccc1O
not listed: [3] | [8] | [15] | [19] | [20]
inactive: all other assays above

Cc1nc(-c2ccc3c(c2)CCN(CCC2CCC(NC(=O)/C=C/c4ccc(F)cc4)CC2)CC3)no1 (stereo not given)
not listed: [6] | [19]
inactive: all other assays above

CC1(C)NC(=O)NC1=O
active: [7] 12 µM | [11] 25.7 µM
not listed: [2] | [20]
inactive: all other assays above
